Test results taken from paper PMC10812921, “Transcriptional Coactivator BOB1 (OBF1, OCA-B) Modulates the Specificity of DNA Recognition by the POU-Domain Factors OCT1 and OCT2 in a Monomeric Configuration”.

Assays:
POU1 (OCT1 POU domain) = POU1 (OCT1 POU domain) (human, UniProt P14859 260-458); assay: EMSA-SELEX-seq; no BOB1; 20 mM Tris-HCl pH 7.6, 140 mM NaCl, 10% glycerol, 0.5 mM EDTA, 0.05% Triton X-100, 0.1 mg/mL BSA, 0.1 mg/mL poly(dI-dC), 5 mM DTT, room temperature, 20 min; high values mean tight binding; conditions: protein: recombinant; dsDNA, one strand shown
How it was run: (§1)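 Tagged POU-domain proteins were expressed in E. coli BL21, purified under denaturing conditions and renatured. Then 30 ng was mixed with 300 ng of a PCR-amplified double-stranded random 35-nt library, with or without 28 ng coactivator protein, in 20 μL Tris–HCl pH 7.6 binding buffer for 20 min at RT. Complex bands were cut from native 6% PAGE, eluted and PCR-amplified over four rounds, then Illumina-sequenced. Binding preference is the percentage of sequenced 8-mers matching a motif pattern.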

POU2 (OCT2 POU domain) = biological target: T1, POU2 (OCT2 POU domain) (human, UniProt P09086 175-386); assay: as above; conditions: protein: recombinant; dsDNA, one strand shown
T1 sequence: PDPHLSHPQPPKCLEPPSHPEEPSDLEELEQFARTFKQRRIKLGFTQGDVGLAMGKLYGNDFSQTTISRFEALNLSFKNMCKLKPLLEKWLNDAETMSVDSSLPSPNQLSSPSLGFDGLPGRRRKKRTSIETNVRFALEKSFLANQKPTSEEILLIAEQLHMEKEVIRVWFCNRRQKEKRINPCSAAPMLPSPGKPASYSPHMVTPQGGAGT
How it was run: as §1

[1] = biological target: POU1 (OCT1 POU domain);BOB1 (OBF1, OCA-B) (human;human, UniProt P14859;Q16633 260-458;1-256, |); assay: EMSA-SELEX-seq; with BOB1 (ternary complex band); 20 mM Tris-HCl pH 7.6, 140 mM NaCl, 10% glycerol, 0.5 mM EDTA, 0.05% Triton X-100, 0.1 mg/mL BSA, 0.1 mg/mL poly(dI-dC), 5 mM DTT, room temperature, 20 min; high values mean tight binding; conditions: protein: recombinant;recombinant; copies: 1;1; dsDNA, one strand shown
How it was run: as §1

[2] = biological target: T2, POU2 (OCT2 POU domain);BOB1 (OBF1, OCA-B) (human;human, UniProt P09086;Q16633 175-386;1-256, |); assay: as above; conditions: protein: recombinant;recombinant; copies: 1;1; dsDNA, one strand shown
T2 sequence 1: T1 sequence
T2 sequence 2: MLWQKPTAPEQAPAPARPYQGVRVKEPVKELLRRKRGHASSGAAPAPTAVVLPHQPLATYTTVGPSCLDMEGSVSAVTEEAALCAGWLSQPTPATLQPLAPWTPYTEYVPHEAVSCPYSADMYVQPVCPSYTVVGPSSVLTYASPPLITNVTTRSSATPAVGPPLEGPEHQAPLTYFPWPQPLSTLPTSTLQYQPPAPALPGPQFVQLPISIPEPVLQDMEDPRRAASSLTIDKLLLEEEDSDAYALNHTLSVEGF
How it was run: as §1

POU1 (OCT1 POU domain), sequence (P14859 260-458): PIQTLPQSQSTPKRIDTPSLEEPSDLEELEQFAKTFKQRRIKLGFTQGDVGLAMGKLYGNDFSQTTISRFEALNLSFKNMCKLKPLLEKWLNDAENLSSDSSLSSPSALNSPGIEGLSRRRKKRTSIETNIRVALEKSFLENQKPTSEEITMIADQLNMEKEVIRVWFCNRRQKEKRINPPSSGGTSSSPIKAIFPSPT

Sequence | binding signal (POU1 (OCT1 POU domain)) | binding signal (POU2 (OCT2 POU domain)) | binding signal [1] | binding signal [2]
AGATAAAT | 0.0892 % of ANNNNAAN 8-mers | 0.0886 % of ANNNNAAN 8-mers | 0.0617 % of ANNNNAAN 8-mers | 0.0627 % of ANNNNAAN 8-mers
AGCACAAT | 0.0233 % of ANNNNAAN 8-mers | 0.0311 % of ANNNNAAN 8-mers | 0.0258 % of ANNNNAAN 8-mers | 0.0264 % of ANNNNAAN 8-mers
ACGTCAAA | 0.0271 % of ANNNNAAN 8-mers | 0.0178 % of ANNNNAAN 8-mers | 0.0371 % of ANNNNAAN 8-mers | 0.0173 % of ANNNNAAN 8-mers
ATTAGAAG | 0.0786 % of ANNNNAAN 8-mers | 0.101 % of ANNNNAAN 8-mers | 0.0585 % of ANNNNAAN 8-mers | 0.066 % of ANNNNAAN 8-mers
AATCTAAA | 0.107 % of ANNNNAAN 8-mers | 0.129 % of ANNNNAAN 8-mers | 0.0726 % of ANNNNAAN 8-mers | 0.0669 % of ANNNNAAN 8-mers
AACCGAAC | 0.013 % of ANNNNAAN 8-mers | 0.0173 % of ANNNNAAN 8-mers | 0.0117 % of ANNNNAAN 8-mers | 0.0198 % of ANNNNAAN 8-mers
ATATTAAA | 0.297 % of ANNNNAAN 8-mers | 0.365 % of ANNNNAAN 8-mers | 0.131 % of ANNNNAAN 8-mers | 0.14 % of ANNNNAAN 8-mers
ACACTAAT | 0.0568 % of ANNNNAAN 8-mers | 0.0811 % of ANNNNAAN 8-mers | 0.0316 % of ANNNNAAN 8-mers | 0.0438 % of ANNNNAAN 8-mers
AACTTAAC | 0.0294 % of ANNNNAAN 8-mers | 0.0288 % of ANNNNAAN 8-mers | 0.0234 % of ANNNNAAN 8-mers | 0.0248 % of ANNNNAAN 8-mers
AGTGGAAC | 0.0267 % of ANNNNAAN 8-mers | 0.0207 % of ANNNNAAN 8-mers | 0.0281 % of ANNNNAAN 8-mers | 0.0314 % of ANNNNAAN 8-mers
ATGTTAAT | 1.39 % of ANNNNAAN 8-mers | 1.31 % of ANNNNAAN 8-mers | 0.208 % of ANNNNAAN 8-mers | 0.24 % of ANNNNAAN 8-mers
ACGCAAAG | 0.098 % of ANNNNAAN 8-mers | 0.061 % of ANNNNAAN 8-mers | 0.163 % of ANNNNAAN 8-mers | 0.0809 % of ANNNNAAN 8-mers
AAGCGAAG | 0.0271 % of ANNNNAAN 8-mers | 0.027 % of ANNNNAAN 8-mers | 0.0238 % of ANNNNAAN 8-mers | 0.0231 % of ANNNNAAN 8-mers
ACTCAAAT | 0.0889 % of ANNNNAAN 8-mers | 0.061 % of ANNNNAAN 8-mers | 0.127 % of ANNNNAAN 8-mers | 0.0768 % of ANNNNAAN 8-mers
ATTTGAAG | 0.0713 % of ANNNNAAN 8-mers | 0.0604 % of ANNNNAAN 8-mers | 0.0909 % of ANNNNAAN 8-mers | 0.0545 % of ANNNNAAN 8-mers
AAGTCAAT | 0.0667 % of ANNNNAAN 8-mers | 0.0731 % of ANNNNAAN 8-mers | 0.0535 % of ANNNNAAN 8-mers | 0.0677 % of ANNNNAAN 8-mers
ATCGCAAC | 0.0126 % of ANNNNAAN 8-mers | 0.0173 % of ANNNNAAN 8-mers | 0.014 % of ANNNNAAN 8-mers | 0.0239 % of ANNNNAAN 8-mers
AATGCAAA | 1.36 % of ANNNNAAN 8-mers | 1.1 % of ANNNNAAN 8-mers | 2.58 % of ANNNNAAN 8-mers | 3.21 % of ANNNNAAN 8-mers
ACGTAAAC | 0.0358 % of ANNNNAAN 8-mers | 0.0299 % of ANNNNAAN 8-mers | 0.0433 % of ANNNNAAN 8-mers | 0.0405 % of ANNNNAAN 8-mers
ACGCGAAT | 0.0389 % of ANNNNAAN 8-mers | 0.0512 % of ANNNNAAN 8-mers | 0.0336 % of ANNNNAAN 8-mers | 0.0371 % of ANNNNAAN 8-mers
ACGAAAAT | 0.106 % of ANNNNAAN 8-mers | 0.0949 % of ANNNNAAN 8-mers | 0.139 % of ANNNNAAN 8-mers | 0.0834 % of ANNNNAAN 8-mers
AGGCTAAG | 0.0362 % of ANNNNAAN 8-mers | 0.0414 % of ANNNNAAN 8-mers | 0.0312 % of ANNNNAAN 8-mers | 0.0446 % of ANNNNAAN 8-mers
ACGCCAAA | 0.0133 % of ANNNNAAN 8-mers | 0.0219 % of ANNNNAAN 8-mers | 0.016 % of ANNNNAAN 8-mers | 0.0223 % of ANNNNAAN 8-mers
AGGTGAAA | 0.0587 % of ANNNNAAN 8-mers | 0.0466 % of ANNNNAAN 8-mers | 0.0601 % of ANNNNAAN 8-mers | 0.0471 % of ANNNNAAN 8-mers
